According to PubChem BioAssay (NCI):
About 79,000 compounds went through this panel and 15% of them were active in at least one assay; those are over-represented in the sample as a whole. A number with no mark means an inactive call. The source made the active and inactive calls. Cut-off read from the data, not from the text of the source: active = growth inhibition above about 70%; inactive = the rest.

Tests used:
[1] = NCI Yeast Anticancer Drug Screen. Data for the rad52 strain (AID 147);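 note: 0% = growth of vehicle-treated control cultures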; conditions: S. cerevisiae rad52 mutant growth inhibition, active compounds read high
Summary of the method: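 Inhibition of yeast growth, referenced to vehicle controls, was the measured output for a strain with defective DNA damage repair.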

[2] = NCI Yeast Anticancer Drug Screen. Data for the wt1 strain (AID 149);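 note: 0% = growth of vehicle-treated wt1 cultures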; conditions: S. cerevisiae wt1 strain (SPY 50644) growth inhibition, active compounds read high
Summary of the method: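 Measured: growth of wt1 yeast under compound versus vehicle treatment, reported as inhibition.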

[3] = NCI Yeast Anticancer Drug Screen. Data for the rad50EPP+ strain (AID 151);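 note: 0% = growth of vehicle-treated control cultures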; conditions: S. cerevisiae rad50 mutant strain, active compounds read high
Summary of the method: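 Genetically defined yeast (rad50EPP+, DNA damage repair alteration) is grown with compound, and inhibition of growth is expressed relative to vehicle-treated controls.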

[4] = NCI Yeast Anticancer Drug Screen. Data for the rad50 strain (AID 155);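 note: 0% = growth of vehicle-only cultures of the same strain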; conditions: S. cerevisiae rad50 strain growth inhibition, active compounds read high
Summary of the method: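 Growth of the mutant yeast was measured after compound exposure and referenced to vehicle-treated cultures.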

[5] = NCI Yeast Anticancer Drug Screen. Data for the mec2-1 strain (AID 157); conditions: S. cerevisiae mec2-1 strain, active compounds read high
Summary of the method: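 Each compound was tested on mec2-1 yeast, a strain altered in DNA damage repair or cell cycle control. Growth inhibition is reported relative to vehicle.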

[6] = NCI Yeast Anticancer Drug Screen. Data for the rad14 strain (AID 159);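 note: 0% = growth of vehicle-treated control cultures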; conditions: S. cerevisiae rad14 strain growth inhibition, active compounds read high
Summary of the method: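 Here, inhibition of yeast growth was measured after compound exposure, using a strain with a genetic defect in DNA damage repair and vehicle-treated cultures as the reference.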

[7] = NCI Yeast Anticancer Drug Screen. Data for the sgs1 mgt1 strain (AID 161);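 note: 0% = growth of cultures given vehicle only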; conditions: S. cerevisiae sgs1 mgt1 strain, active compounds read high
Summary of the method: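 Inhibition of yeast growth, normalised to vehicle-treated controls, is reported for a strain bearing genetic alterations in DNA damage repair.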

[8] = NCI Yeast Anticancer Drug Screen. Data for the CLN2oe strain (AID 163);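 note: 0% = growth of vehicle-only control cultures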; conditions: S. cerevisiae CLN2oe strain, active compounds read high
Summary of the method: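 First, the altered yeast strain was treated with each compound; second, its growth was measured; finally, inhibition was derived by comparison with vehicle controls.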

[9] = NCI Yeast Anticancer Drug Screen. Data for the cln2 rad14 strain (AID 165);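 note: 0% = growth equal to vehicle treated cultures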; conditions: S. cerevisiae cln2 rad14 strain, active compounds read high
Summary of the method: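 Test compounds were added to cln2 rad14 yeast cultures; inhibition of growth was then determined by comparison with vehicle treatment.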

[10] = NCI Yeast Anticancer Drug Screen. Data for the bub3 strain (AID 167); conditions: S. cerevisiae bub3 mutant strain, active compounds read high
Summary of the method: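 Whole-cell yeast assay. The mutant strain was incubated with compounds, and growth inhibition was determined by comparison with vehicle-treated cells.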

[11] = NCI Yeast Anticancer Drug Screen. Data for the wt2 strain (AID 169);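 note: 0% = growth of vehicle-treated yeast cultures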; conditions: S. cerevisiae wt2 strain growth inhibition, active compounds read high
Summary of the method: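 The panel's yeast strains carry defined changes in DNA repair or cell cycle genes. Each strain is grown with compound, and growth loss is scored relative to vehicle.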

[12] = NCI Yeast Anticancer Drug Screen. Data for the mlh1 strain (AID 171);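 note: 0% = growth of vehicle-treated control cultures of the same strain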; conditions: S. cerevisiae mlh1 strain growth inhibition, active compounds read high
Summary of the method: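 Inhibition values reflect reduced yeast growth in the presence of compound, referenced to vehicle controls, using a strain chosen for its alteration in DNA repair or cell cycle control.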

[13] = NCI Yeast Anticancer Drug Screen. Data for the mlh1 rad18 strain (AID 175); conditions: S. cerevisiae mlh1 rad18 strain growth inhibition, active compounds read high
Summary of the method: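 Inhibition values reflect reduced growth of mutant yeast versus vehicle-treated controls following compound exposure; the mutations affect DNA damage repair.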

[14] = NCI Yeast Anticancer Drug Screen. Data for the rad18 strain (AID 177); conditions: S. cerevisiae rad18 mutant growth inhibition, active compounds read high
Summary of the method: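 Steps: expose repair-mutant yeast to compound; measure growth; express as inhibition relative to vehicle control.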

[15] = at 5.0 µM (retest, dose inferred, filed as 0.5)
[16] = at 50.0 µM (retest, dose inferred, filed as 5.0)

CC1CCCN(CCc2ccccc2)CC1 (stereo not drawn)
growth inhibition ([1]; at 1.2 µM): 1% | growth inhibition ([1]; at 3.7 µM): 4% | growth inhibition ([1]; at 11.0 µM): 11% | growth inhibition ([1]; at 33.0 µM): 16% | growth inhibition ([1]; at 100.0 µM): 26% | growth inhibition ([2]; at 1.2 µM): 2% | growth inhibition ([2]; at 3.7 µM): 8% | growth inhibition ([2]; at 11.0 µM): 8% | growth inhibition ([2]; at 33.0 µM): 7% | growth inhibition ([2]; at 100.0 µM): 5% | growth inhibition ([3]; at 1.2 µM): 2% | growth inhibition ([3]; at 3.7 µM): 3% | growth inhibition ([3]; at 11.0 µM): 4% | growth inhibition ([3]; at 33.0 µM): 4% | growth inhibition ([3]; at 100.0 µM): 5% | growth inhibition ([4]; at 1.2 µM): 1% | growth inhibition ([4]; at 3.7 µM): 6% | growth inhibition [4, 15]: -8% | growth inhibition ([4]; at 11.0 µM): 10% | growth inhibition ([4]; at 33.0 µM): 13% | growth inhibition [4, 16]: 66% | growth inhibition ([4]; at 50.0 µM): 17.4% | growth inhibition ([4]; at 100.0 µM): 14% | growth inhibition ([5]; at 1.2 µM): 0% | growth inhibition ([5]; at 3.7 µM): 8% | growth inhibition [5, 15]: -13% | growth inhibition ([5]; at 11.0 µM): 12% | growth inhibition ([5]; at 33.0 µM): 15% | growth inhibition [5, 16]: 11% | growth inhibition ([5]; at 50.0 µM): 20.9% | growth inhibition ([5]; at 100.0 µM): 22% | growth inhibition ([6]; at 1.2 µM): 2% | growth inhibition ([6]; at 3.7 µM): 14% | growth inhibition ([6]; at 11.0 µM): 29% | growth inhibition ([6]; at 33.0 µM): 33% | growth inhibition ([6]; at 100.0 µM): 31% | growth inhibition [7, 15]: 13% | growth inhibition [7, 16]: 76% (active) | growth inhibition ([7]; at 50.0 µM): 28.8% | growth inhibition ([8]; at 1.2 µM): -5% | growth inhibition ([8]; at 3.7 µM): -8% | growth inhibition ([8]; at 11.0 µM): 18% | growth inhibition ([8]; at 33.0 µM): 30% | growth inhibition ([8]; at 100.0 µM): 43% | growth inhibition [9, 15]: 5% | growth inhibition [9, 16]: 37% | growth inhibition ([9]; at 50.0 µM): 58.6% | growth inhibition ([10]; at 1.2 µM): -3% | growth inhibition ([10]; at 3.7 µM): 0% | growth inhibition [10, 15]: 2% | growth inhibition ([10]; at 11.0 µM): 9% | growth inhibition ([10]; at 33.0 µM): 21% | growth inhibition [10, 16]: 83% (active) | growth inhibition ([10]; at 50.0 µM): 46.6% | growth inhibition ([10]; at 100.0 µM): 25% | growth inhibition ([11]; at 1.2 µM): 2% | growth inhibition ([11]; at 3.7 µM): 4% | growth inhibition ([11]; at 11.0 µM): 6% | growth inhibition ([11]; at 33.0 µM): 8% | growth inhibition ([11]; at 100.0 µM): 10% | growth inhibition ([12]; at 1.2 µM): 1% | growth inhibition ([12]; at 3.7 µM): 4% | growth inhibition ([12]; at 11.0 µM): 10% | growth inhibition ([12]; at 33.0 µM): 15% | growth inhibition ([12]; at 100.0 µM): 14% | growth inhibition [13, 15]: 19% | growth inhibition [13, 16]: 78% (active) | growth inhibition ([13]; at 50.0 µM): 34.9% | growth inhibition ([14]; at 1.2 µM): 3% | growth inhibition ([14]; at 3.7 µM): 7% | growth inhibition ([14]; at 11.0 µM): 15% | growth inhibition ([14]; at 33.0 µM): 12% | growth inhibition ([14]; at 100.0 µM): 16%

C[CH2][Sn]1([CH2]C)[O]C2C(O)OC(CO)C(O)C2[O]1 (stereo not drawn)
growth inhibition ([1]; at 1.2 µM): 0% | growth inhibition ([1]; at 3.7 µM): 10% | growth inhibition ([1]; at 11.0 µM): 19% | growth inhibition ([1]; at 33.0 µM): 29% | growth inhibition ([1]; at 100.0 µM): 76% (active) | growth inhibition ([2]; at 1.2 µM): -8% | growth inhibition ([2]; at 3.7 µM): -15% | growth inhibition ([2]; at 11.0 µM): -9% | growth inhibition ([2]; at 33.0 µM): -2% | growth inhibition ([2]; at 100.0 µM): 61% | growth inhibition ([3]; at 1.2 µM): -8% | growth inhibition ([3]; at 3.7 µM): -21% | growth inhibition ([3]; at 11.0 µM): -34% | growth inhibition ([3]; at 33.0 µM): -23% | growth inhibition ([3]; at 100.0 µM): -17% | growth inhibition ([4]; at 1.2 µM): 12% | growth inhibition ([4]; at 3.7 µM): 12% | growth inhibition [4, 15]: 17% | growth inhibition ([4]; at 11.0 µM): -7% | growth inhibition ([4]; at 33.0 µM): 4% | growth inhibition [4, 16]: 67% | growth inhibition ([4]; at 50.0 µM): 33.5% | growth inhibition ([4]; at 100.0 µM): 66% | growth inhibition ([5]; at 1.2 µM): 10% | growth inhibition ([5]; at 3.7 µM): 4% | growth inhibition [5, 15]: 8% | growth inhibition ([5]; at 11.0 µM): 4% | growth inhibition ([5]; at 33.0 µM): 24% | growth inhibition [5, 16]: 75% (active) | growth inhibition ([5]; at 50.0 µM): 80.5% (active)
